Data on 18 compounds can be found in PubChem BioAssay (EPA / NIEHS).

In general, AC50 refers to the concentration giving half of the maximal activity seen.

Experiment [1] can be described thus: BSK_3C_SRB: Viability Assessment in the BioMAP Diversity Plus: 3C Assay (AID 2283023).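 Also: fitted both ways against DMSO so a hit may be signal rise or drop.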 The settings on record: primary human endothelial cells (HUVEC). The method in brief:
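Primary human umbilical vein endothelial cells in the 3C system were read 24 h after compound dosing. Total protein was stained with 0.1% sulforhodamine B after 10% TCA fixation and read at 560 nm, with bidirectional fitting against DMSO as baseline.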

Read-out in experiment [2]: Matrix Metallopeptidase 1 (MMP1), MMP1 (gene 4312)
Description: BSK_BE3C_MMP1: BioMAP Diversity Plus: BE3C Assay for Matrix Metallopeptidase 1 (MMP1) Biomarker Activity (AID 2283024). Particulars: primary human bronchial epithelial cells; actives raise or lower the signal. The method in brief: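 Human bronchial epithelial cells (BE3C system) exposed to compound for 24 h; MMP1 then quantified by ELISA. Activity was fitted in both directions relative to DMSO.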

Experiment [3] can be described thus: BSK_3C_Vis: BioMAP Diversity Plus: 3C Assay for Morphology Visualization (AID 2283025).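 Also: fitted both ways so gain or loss versus DMSO counts.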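 As to AC50: light microscopy image of cell morphology used as background control.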 Particulars: primary human endothelial cells (HUVEC). The method in brief:
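Chemicals were added to primary human umbilical vein endothelium, cells were incubated 24 h, and morphology was then visualized by light microscopy. Gain or loss of signal was fitted bidirectionally relative to DMSO.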

The nature of experiment [4]: BSK_4H_SRB: Viability Assessment in the BioMAP Diversity Plus: 4H Assay (AID 2283027).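 Also: cells exposed to compound for 24 h before staining.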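 As to AC50: curves fitted both ways versus DMSO so AC50 may be loss or gain.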 Particulars: primary human endothelial cells (HUVEC). The method in brief: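 Human umbilical vein endothelial cells, 24 h after chemical dosing; total protein measured by 0.1% sulforhodamine B staining after 10% TCA fixation, read at 560 nm. Bidirectional fitting against DMSO.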
The nature of experiment [5]: BSK_BE3C_SRB: Viability Assessment in the BioMAP Diversity Plus: BE3C Assay (AID 2283028).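 As to AC50: fitted both ways so AC50 may mark signal gain or loss versus DMSO.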 Particulars: primary human bronchial epithelial cells. The gist of the method: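 Human primary bronchial epithelial cells were exposed to test chemicals for 24 h. Total protein in parallel cultures was then measured by staining with 0.1% sulforhodamine B after 10% TCA fixation, with absorbance read at 560 nm. Activity was fitted bidirectionally against DMSO.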

Read-out in experiment [6]: Thrombomodulin, THBD (gene 7056)
The experiment can be described thus: BSK_3C_Thrombomodulin: BioMAP Diversity Plus: 3C Assay for Thrombomodulin Biomarker Activity (AID 2283029). The settings on record: primary human endothelial cells (HUVEC); actives raise or lower the signal. The method in brief:
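Read-out is ELISA of thrombomodulin on human umbilical vein endothelium 24 h after chemical dosing. Gain or loss of signal is scored relative to DMSO. Overt cytotoxicity is checked in parallel cultures by sulforhodamine B staining.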

Read-out in experiment [7]: Urokinase-type plasminogen activator receptor (uPAR), PLAUR (gene 5329)
Description: BSK_4H_uPAR: BioMAP Diversity Plus: 4H Assay for Urokinase-type plasminogen activator receptor (uPAR) Biomarker Activity (AID 2283030). The settings on record: primary human endothelial cells (HUVEC); actives raise or lower the signal. The gist of the method: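 Primary human umbilical vein endothelial cells were exposed to chemical for 24 h before cell-surface uPAR was quantified by ELISA. Activity was fitted bidirectionally against the DMSO negative control baseline.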

Read-out in experiment [8]: Vascular endothelial growth factor receptor 2 (Homo sapiens) (UniProt P35968)
Description: BSK_4H_VEGFRII: BioMAP Diversity Plus: 4H Assay for Vascular endothelial growth factor receptor 2 (VEGFR2) Biomarker Activity (AID 2283031).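 As to AC50: cell-surface VEGFR2 protein level quantified by ELISA.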 The settings on record: primary human endothelial cells (HUVEC); actives raise or lower the signal. The gist of the method:
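Primary human umbilical vein endothelial cells in the BioMAP 4H system were dosed with test chemical, and 24 h later VEGFRII was measured by ELISA. Activity was fitted bidirectionally against DMSO as negative control and baseline.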

Read-out in experiment [9]: Pselectin, SELP (gene 6403)
Description: BSK_4H_Pselectin: BioMAP Diversity Plus: 4H Assay for Pselectin Biomarker Activity (AID 2283026). Particulars: primary human endothelial cells (HUVEC); actives raise or lower the signal. The method in brief: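 ELISA read-out of P-selectin on human umbilical vein endothelium after 24 h of dosing. Values derive from bidirectional fitting relative to DMSO. Parallel SRB protein staining flagged overt cytotoxicity.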

Read-out in experiment [10]: Human Leukocyte Antigen - DR isotype (HLADR), HLA-DRA (gene 3122)
The experiment can be described thus: BSK_BE3C_HLADR: BioMAP Diversity Plus: BE3C Assay for Human Leukocyte Antigen - DR isotype (HLADR) Biomarker Activity (AID 2283032). The settings on record: primary human bronchial epithelial cells; actives raise or lower the signal. The method in brief:
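ELISA read-out of HLA-DR on human lung bronchial epithelial primary cells, measured 24 h post-dosing. Both increases and decreases were scored relative to DMSO vehicle.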

Molecules are shown by their SMILES. The source made the active and inactive calls. The calls were made as follows: active = hit-call score of the fitted dose curve at least 0.9, where 1 is the maximum; inactive = score below 0.9.

With `CCCOc1sc(C(=O)N2CCC(c3cc(CN)ccc3F)CC2)c(C)c1Br`, the AC50 in experiment [1] was 5 µM (active); in [2], 11.1 µM (active); in experiment [3] it was 8.81 µM (active); in experiment [4] it was 5.82 µM (active); in experiment [5], 4.93 µM (active); in [6], 4.5 µM (active). Moreover, the AC50 in experiment [7] was 6.64 µM (active); in [8], 4.78 µM (active).

On to `Oc1cccc(O)c1`, for which the result in [1], in [2], in [3], in experiment [4], in experiment [5] and in experiment [6] was inactive. Also, the outcome in experiment [7] and in experiment [8] was inactive.

For `CCCCCCCCCCCCCC[N+](C)(C)C`, the AC50 was 5.8 µM (active) in experiment [2]; 3.02 µM (active) in experiment [3]; 1.95 µM (active) in experiment [9]; 5.31 µM (active) in experiment [4]; 5.28 µM (active) in experiment [5]; 3.18 µM (active) in experiment [10]. The result in experiment [7] and in experiment [8] was inactive.

With `CC(C)(C)c1cccc(C(C)(C)C)c1O`, the result in experiment [2], in experiment [3], in experiment [9], in experiment [4], in experiment [5] and in experiment [6] was inactive. The result in experiment [7], in experiment [8] and in experiment [10] was inactive.

Turning to `CCCCC(CC)COC(=O)CCCCC(=O)OCc1ccccc1` (configuration not stated), the result in experiment [2], in [3], in experiment [4], in experiment [5], in experiment [6] and in experiment [7] was inactive. The result in experiment [8] and in experiment [10] was inactive.

For `CCOC(=O)CC(O)(CC(=O)OCC)C(=O)OCC`, the result in experiment [2], in experiment [3], in experiment [4], in experiment [5], in [6] and in experiment [7] was inactive. Also, in experiment [8], the result was inactive.

For the compound `CCCCCCCCCCCCCCCS(=O)(=O)Oc1ccccc1`, the outcome in [2], in [3], in [4], in experiment [5], in [6] and in [7] was inactive. Moreover, the outcome in experiment [8] was inactive.

In the case of `c1ccc2cc3c(ccc4ccccc43)cc2c1`, the AC50 is 1.42 µM (active) in experiment [2] and 9.8 µM (active) in experiment [3]. The result in experiment [9], in experiment [4], in experiment [5], in experiment [6], in experiment [7] and in experiment [8] was inactive.

As for `CCCCCCC(=O)O`, the outcome in experiment [2], in experiment [3], in experiment [9], in experiment [4], in experiment [5] and in experiment [6] was inactive. Also, the outcome in experiment [7] and in [8] was inactive.

`Oc1cc2ccccc2c2ccccc12`: the AC50 in experiment [2] was 27.9 µM (active); in [3], 13.3 µM (active); in experiment [4], 16.6 µM (active); in experiment [5], 28.8 µM (active); in [6], 9.55 µM (active); in experiment [7], 13.2 µM (active). In addition, the AC50 in experiment [8] was 30.1 µM (active).

Regarding `CC(O)CO` (configuration not stated), the result in [2], in experiment [3], in experiment [4], in experiment [5], in experiment [6] and in experiment [7] was inactive. The outcome in experiment [8] was inactive.

`CCC(=C(c1ccc(O)cc1)c1ccc(OCCN(C)C)cc1)c1ccccc1`: the AC50 in experiment [2] is 12.2 µM (active); in experiment [3] it was 6.97 µM (active); in experiment [9] it was 6.16 µM (active); in experiment [4], 8.19 µM (active); in experiment [5], 9.32 µM (active); in experiment [6], 12.8 µM (active). In [7], the AC50 is 7.41 µM (active). In addition, the result in [8] was inactive.

Take `C#C[C@]1(O)CC[C@H]2[C@@H]3CCC4=CC(=O)CC[C@@H]4[C@H]3CC[C@@]21C`: the result in experiment [2], in [3], in [5] and in experiment [6] was inactive. Moreover, the half-maximal activity concentration (AC50) in [4] was 17.1 µM (active); in [7], 11 µM (active); in experiment [8], 20 µM (active).

Regarding `CCc1ccc(CCOc2ccc(CC3SC(=O)NC3=O)cc2)nc1` (configuration not stated), the result in experiment [2], in experiment [3], in [4], in [5], in experiment [6] and in [7] was inactive. In addition, the result in [8] was inactive.

In the case of `OC1CCCCC1`, the outcome in experiment [2], in experiment [3], in [9], in experiment [4], in experiment [5] and in [6] was inactive. In addition, the outcome in experiment [7] and in experiment [8] was inactive.

Consider `CN1CCC[C@H]1c1cccnc1`, for which the outcome in experiment [2], in experiment [3], in [4], in experiment [5], in experiment [6] and in experiment [7] was inactive. The outcome in experiment [8] was inactive.

With `CC(=O)NC1(c2cccc(F)c2)CCN(CC[C@@]2(c3ccc(Cl)c(Cl)c3)CN(c3ccccc3)C(=O)CO2)CC1`, the result in experiment [2], in experiment [5], in experiment [6] and in experiment [8] was inactive. Besides, the AC50 in experiment [3] is 12.7 µM (active); in experiment [4] it was 20.3 µM (active); in experiment [7] it was 16.6 µM (active); in experiment [10], 24.5 µM (active).

On to `CCCCCCCCOC(=O)CCCCCCCCC(=O)OCCCCCCCC`, for which the outcome in experiment [2], in experiment [3], in experiment [4], in [5], in experiment [6] and in experiment [7] was inactive. Besides, the outcome in experiment [8] was inactive.
